Results published in PubChem BioAssay (EPA / NIEHS).
Results filed as inconclusive are left out. Activity calls are given as the source filed them. How the source made its calls, unless noted: active means hit-call score of the fitted dose curve at least 0.9, where 1 is the maximum; inactive means score below 0.9.

Columns and labels:
[1] = molecular target: Paired box protein Pax-6 (Homo sapiens) (UniProt P26367); assay: ATG_Pax6_CIS: Attagene CIS-FACTORIAL HepG2 Assay for human Paired Box 6 (PAX6) (AID 2282956); details: HepG2 CIS-FACTORIAL PAX6 reporter transcription, RNA readout; actives raise or lower the signal
Outline: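 HepG2 cells transiently transfected with multiplexed cis-promoter reporter units (endogenous TF activity) were dosed for 24 h. Reporter mRNA was quantified by RT-PCR, 6-FAM labeling, HpaI digestion and capillary electrophoresis; bidirectional fitting versus DMSO baseline.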

[2] = ATG_PXRE_CIS: Attagene CIS-FACTORIAL HepG2 Assay for human Pregnane X Receptor Element (PXRE) (AID 2282957); details: HepG2 Attagene CIS-FACTORIAL PXRE reporter, mRNA; actives raise or lower the signal
Outline: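 HepG2 cells transiently transfected with cis-element-driven multiplexed reporter units; after 24 h chemical exposure, reporter mRNA measured by RT-PCR, 6-FAM labelling, HpaI digestion and capillary electrophoresis. Bidirectional fitting relative to DMSO.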

[3] = ATG_PPRE_CIS: Attagene CIS-FACTORIAL HepG2 Assay for human Peroxisome Proliferator-activated Response Element (PPRE) (AID 2282958); details: HepG2 PPRE cis-element reporter, Attagene transcription factor profiling; actives raise or lower the signal
Outline: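 HepG2 cells are transiently transfected with multiplexed cis-promoter reporter units to report endogenous PPAR activity. After 24 h dosing, reporter mRNA is read by RT-PCR and capillary electrophoresis. Fitting is bidirectional against DMSO.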

[4] = ATG_RORE_CIS: Attagene CIS-FACTORIAL HepG2 Assay for human RAR-related Orphan Receptor Element (RORE) (AID 2282959); details: HepG2 Attagene cis-factorial RORE reporter, mRNA; actives raise or lower the signal
Outline: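 HepG2 cells carrying transiently transfected cis-regulated reporter units; RORE-driven reporter mRNA quantified 24 h post-dosing by RT-PCR, 6-FAM primer extension, HpaI digestion and capillary electrophoresis. Bidirectional fit versus DMSO.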

[5] = ATG_Sox_CIS: Attagene CIS-FACTORIAL HepG2 Assay for human SRY-box transcription factor (SOX) (AID 2282960); details: HepG2 Attagene cis-factorial SOX reporter, mRNA; actives raise or lower the signal
Outline: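 HepG2 cells transiently transfected with multiple cis-regulated reporter units, then dosed for 24 h. Reporter mRNA quantified by RT-PCR, fluorescent labelling, HpaI digestion and capillary electrophoresis; bidirectional fit versus DMSO.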

[6] = molecular target: Transcription factor Sp1 (Homo sapiens) (UniProt P08047); assay: ATG_Sp1_CIS: Attagene CIS-FACTORIAL HepG2 Assay for human Specificity Protein 1 (Sp1) (AID 2282961); details: HepG2 Sp1 cis-reporter transcription, actives raise or lower the signal
Outline: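 HepG2 cells transiently transfected with multiplexed cis-regulated reporter constructs, chemical exposure 24 h. Reporter mRNA quantified by RT-PCR with capillary electrophoresis; bidirectional fit relative to DMSO.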

[7] = ATG_SREBP_CIS: Attagene CIS-FACTORIAL HepG2 Assay for human Sterol Regulatory Element Binding (SREBP) (AID 2282962); details: HepG2 Attagene cis-factorial SREBP reporter, mRNA; actives raise or lower the signal
Outline: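 HepG2 cells transiently transfected with multiplexed cis-element reporter units report endogenous transcription factor activity. After 24 h of chemical exposure, reporter mRNA was quantified by RT-PCR, 6-FAM labelling, HpaI digestion and capillary electrophoresis; bidirectional fits used DMSO as baseline.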

[8] = molecular target: Signal transducer and activator of transcription 3 (Homo sapiens) (UniProt P40763); assay: ATG_STAT3_CIS: Attagene CIS-FACTORIAL HepG2 Assay for human Signal Transducer and Activator of Transcription 3 (STAT3) (AID 2282963); details: HepG2, Attagene cis-factorial STAT3 reporter transcription; actives raise or lower the signal
Outline: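 HepG2 cells transiently transfected with multiple cis-element-driven reporter units report endogenous transcription factor activity. After 24 h compound exposure, reporter mRNA is measured by RT-PCR, 6-FAM labelling, HpaI digestion and capillary electrophoresis. Fitted bidirectionally versus DMSO.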

[9] = ATG_TCF_b_cat_CIS: Attagene CIS-FACTORIAL HepG2 Assay for human T-Cell-Factor with beta-catenin (TCF/b-cat) (AID 2282965); details: HepG2 TCF/beta-catenin cis-reporter transcription, actives raise or lower the signal
Outline: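 HepG2 cells transiently transfected with cis-promoter-driven multiplexed reporter units; reporter mRNA measured 24 h after dosing by RT-PCR, FAM labelling, HpaI digestion and capillary electrophoresis. Bidirectional fitting relative to DMSO baseline.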

[10] = ATG_TAL_CIS: Attagene CIS-FACTORIAL HepG2 Assay for human TAL Basal Promoter (AID 2282966); details: HepG2 Attagene cis-factorial TAL promoter reporter; actives raise or lower the signal;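 further: background control endpoint measuring basal TAL promoter reporter mRNA not a specific factor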
Outline: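 HepG2 cells transiently transfected with multiplexed cis-promoter reporter units, dosed 24 h. Reporter mRNA quantified by RT-PCR, 6-FAM labelling, HpaI digestion and capillary electrophoresis; TAL basal promoter serves as background control, fitted bidirectionally versus DMSO.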

[11] = ATG_TGFb_CIS: Attagene CIS-FACTORIAL HepG2 Assay for human Transforming Growth Factor (TGF) (AID 2282967); details: HepG2 Attagene CIS TGFb reporter, mRNA transcription; actives raise or lower the signal
Outline: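 Bidirectional fitting relative to DMSO gave the endpoint. Underlying data: reporter mRNA from HepG2 cells carrying transiently transfected cis-regulated reporter constructs, harvested 24 h after dosing and analyzed by RT-PCR and capillary electrophoresis.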

[12] = ATG_VDRE_CIS: Attagene CIS-FACTORIAL HepG2 Assay for human Vitamin D Receptor Element (VDRE) (AID 2282968); details: HepG2 VDRE cis-reporter transcription, actives raise or lower the signal
Outline: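 Transiently transfected HepG2 cells carrying cis-regulated reporter transcription units were exposed for 24 h. Reporter mRNA was measured by RT-PCR with fluorescent labelling and capillary electrophoresis, and fitted in both directions against DMSO.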

[13] = molecular target: Nuclear receptor subfamily 1 group I member 3 (Homo sapiens) (UniProt Q14994); assay: ATG_CAR_TRANS: Attagene TRANS-FACTORIAL HepG2 Assay for human Constitutive Androstane Receptor (CAR) (AID 2282969; active means hit-call score of the fitted dose curve at least 0.9, where 1 is the maximum;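 further: activators raise reporter mRNA above DMSO so AC50 marks induction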); details: HepG2 Attagene TRANS-FACTORIAL CAR reporter
Outline: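 HepG2 cells transiently transfected with GAL4-UAS reporter units; TRANS format reads activity of exogenous chimeric NR-Gal4 protein. After 24 h dosing, reporter mRNA quantified by RT-PCR, 6-FAM labelling and capillary electrophoresis; gain of signal fitted against DMSO.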

[14] = molecular target: X-box-binding protein 1 (Homo sapiens) (UniProt P17861); assay: ATG_Xbp1_CIS: Attagene CIS-FACTORIAL HepG2 Assay for human X-box Binding Protein 1 (XBP1) (AID 2282972); details: HepG2 XBP1 cis-element reporter, Attagene multiplex; actives raise or lower the signal
Outline: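 HepG2 cells transiently transfected with cis-regulated multiple reporter transcription units; endogenous transcription factor activity measured 24 hours after chemical dosing. Reporter mRNA quantified by RT-PCR, 6-FAM primer extension, HpaI digestion and capillary electrophoresis; bidirectional fitting versus DMSO.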

[15] = ATG_M_19_TRANS: Attagene TRANS-FACTORIAL HepG2 Assay for M19 Transcription Factor (Internal Marker) (AID 2282974; active means hit-call score of the fitted dose curve at least 0.9, where 1 is the maximum); details: HepG2 Attagene TRANS-FACTORIAL M19 internal marker reporter
Outline: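 HepG2 transiently transfected with GAL4-UAS multiplex reporter constructs, exposed 24 h; reporter RNA quantified by RT-PCR, 6-FAM labeling, HpaI digestion and capillary electrophoresis; internal background marker fitted upward versus DMSO.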

[16] = ATG_TA_CIS: Attagene CIS-FACTORIAL HepG2 Assay for human TA Basal Promoter (AID 2282964); details: HepG2 Attagene CIS-factorial TA basal promoter reporter; actives raise or lower the signal
Outline: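 Fluorescence from labelled RT-PCR reporter fragments, separated by capillary electrophoresis, gives the signal. Cells: HepG2 transiently carrying multiple reporter units, 24 h chemical dosing. Gain or loss relative to DMSO.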

[17] = molecular target: Steroid hormone receptor ERR1 (Homo sapiens) (UniProt P11474); assay: ATG_ERRa_TRANS: Attagene TRANS-FACTORIAL HepG2 Assay for human Estrogen-Related Receptor alpha (ERRa) (AID 2282971; active means hit-call score of the fitted dose curve at least 0.9, where 1 is the maximum); details: HepG2 Attagene TRANS reporter, ERRa transactivation
Outline: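 HepG2 cells transiently transfected with GAL4-UAS reporter units and chimeric NR-Gal4 constructs; after 24 hour compound incubation, reporter mRNA quantified by RT-PCR, fluorescent labelling and capillary electrophoresis, gain of signal versus DMSO.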

[18] = molecular target: Estrogen-related receptor gamma (Homo sapiens) (UniProt P62508); assay: ATG_ERRg_TRANS: Attagene TRANS-FACTORIAL HepG2 Assay for human Estrogen-Related Receptor gamma (ERRg) (AID 2282977; active means hit-call score of the fitted dose curve at least 0.9, where 1 is the maximum;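 further: hits increase reporter signal over DMSO so potencies reflect activators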); details: HepG2 Attagene TRANS reporter, ERRg transactivation
Outline: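 Transfect HepG2 with multiple GAL4-UAS reporter transcription units; dose chemicals 24 h; isolate RNA, reverse-transcribe with oligo(dT), PCR-amplify, label with 6-FAM, digest with HpaI; size fragments by capillary electrophoresis. DMSO serves as negative control.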

[19] = ATG_GAL4_TRANS: Attagene TRANS-FACTORIAL HepG2 Assay for GAL4 (Internal Marker) (AID 2282976; active means hit-call score of the fitted dose curve at least 0.9, where 1 is the maximum); details: HepG2 Attagene TRANS GAL4 internal marker reporter
Outline: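 Background-control readout: GAL4-UAS reporter transcript in transiently transfected HepG2 cells after 24 h compound exposure. Measured by RT-PCR, 6-FAM primer extension, HpaI digest and capillary electrophoresis; gain-of-signal fit versus DMSO.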

Measured: AC50

Sequence of Estrogen-related receptor gamma (Homo sapiens) (P62508 whole entry, looked up, the tested form may be a part): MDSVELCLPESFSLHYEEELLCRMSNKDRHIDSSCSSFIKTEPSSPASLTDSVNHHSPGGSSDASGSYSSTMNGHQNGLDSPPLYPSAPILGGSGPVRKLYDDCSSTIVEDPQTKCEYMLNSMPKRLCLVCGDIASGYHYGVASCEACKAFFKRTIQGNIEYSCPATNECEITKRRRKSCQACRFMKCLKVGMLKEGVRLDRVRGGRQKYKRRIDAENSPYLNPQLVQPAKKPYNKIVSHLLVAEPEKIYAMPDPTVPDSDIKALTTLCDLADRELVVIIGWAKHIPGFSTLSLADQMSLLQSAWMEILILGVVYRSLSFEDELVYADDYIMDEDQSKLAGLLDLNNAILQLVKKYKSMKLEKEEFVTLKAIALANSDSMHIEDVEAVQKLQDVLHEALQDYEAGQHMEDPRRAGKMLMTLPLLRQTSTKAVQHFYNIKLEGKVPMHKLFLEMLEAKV
Sequence of Nuclear receptor subfamily 1 group I member 3 (Homo sapiens) (Q14994 whole entry, looked up, the tested form may be a part): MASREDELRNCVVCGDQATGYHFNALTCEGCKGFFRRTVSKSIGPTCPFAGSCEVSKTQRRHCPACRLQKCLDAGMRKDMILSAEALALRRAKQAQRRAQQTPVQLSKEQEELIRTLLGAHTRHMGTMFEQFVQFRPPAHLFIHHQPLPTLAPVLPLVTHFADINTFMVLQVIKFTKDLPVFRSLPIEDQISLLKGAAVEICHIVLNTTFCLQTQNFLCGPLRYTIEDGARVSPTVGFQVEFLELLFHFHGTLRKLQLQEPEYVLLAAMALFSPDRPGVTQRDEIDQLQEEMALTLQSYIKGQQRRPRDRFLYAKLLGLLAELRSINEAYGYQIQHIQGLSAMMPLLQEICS
Sequence of Signal transducer and activator of transcription 3 (Homo sapiens) (P40763 whole entry, looked up): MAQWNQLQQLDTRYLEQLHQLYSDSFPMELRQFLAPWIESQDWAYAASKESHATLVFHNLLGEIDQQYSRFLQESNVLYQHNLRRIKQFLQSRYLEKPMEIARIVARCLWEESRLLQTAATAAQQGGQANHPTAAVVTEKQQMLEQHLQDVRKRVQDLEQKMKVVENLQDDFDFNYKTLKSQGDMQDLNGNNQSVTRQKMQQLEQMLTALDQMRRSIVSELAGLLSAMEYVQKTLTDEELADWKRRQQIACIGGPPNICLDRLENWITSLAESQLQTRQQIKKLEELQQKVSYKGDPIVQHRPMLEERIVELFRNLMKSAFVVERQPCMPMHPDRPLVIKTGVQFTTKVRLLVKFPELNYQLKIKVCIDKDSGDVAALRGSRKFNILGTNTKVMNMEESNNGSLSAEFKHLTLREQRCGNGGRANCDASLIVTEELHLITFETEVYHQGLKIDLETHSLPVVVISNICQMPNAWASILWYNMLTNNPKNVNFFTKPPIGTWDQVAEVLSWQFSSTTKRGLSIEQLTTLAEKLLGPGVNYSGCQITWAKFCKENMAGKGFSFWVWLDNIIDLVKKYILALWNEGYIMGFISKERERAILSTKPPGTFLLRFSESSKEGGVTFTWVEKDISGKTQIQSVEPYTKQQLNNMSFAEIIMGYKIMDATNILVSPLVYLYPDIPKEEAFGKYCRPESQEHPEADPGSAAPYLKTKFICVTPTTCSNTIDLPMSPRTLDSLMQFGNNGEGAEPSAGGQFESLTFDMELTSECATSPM
Sequence of Transcription factor Sp1 (Homo sapiens) (P08047 whole entry, looked up): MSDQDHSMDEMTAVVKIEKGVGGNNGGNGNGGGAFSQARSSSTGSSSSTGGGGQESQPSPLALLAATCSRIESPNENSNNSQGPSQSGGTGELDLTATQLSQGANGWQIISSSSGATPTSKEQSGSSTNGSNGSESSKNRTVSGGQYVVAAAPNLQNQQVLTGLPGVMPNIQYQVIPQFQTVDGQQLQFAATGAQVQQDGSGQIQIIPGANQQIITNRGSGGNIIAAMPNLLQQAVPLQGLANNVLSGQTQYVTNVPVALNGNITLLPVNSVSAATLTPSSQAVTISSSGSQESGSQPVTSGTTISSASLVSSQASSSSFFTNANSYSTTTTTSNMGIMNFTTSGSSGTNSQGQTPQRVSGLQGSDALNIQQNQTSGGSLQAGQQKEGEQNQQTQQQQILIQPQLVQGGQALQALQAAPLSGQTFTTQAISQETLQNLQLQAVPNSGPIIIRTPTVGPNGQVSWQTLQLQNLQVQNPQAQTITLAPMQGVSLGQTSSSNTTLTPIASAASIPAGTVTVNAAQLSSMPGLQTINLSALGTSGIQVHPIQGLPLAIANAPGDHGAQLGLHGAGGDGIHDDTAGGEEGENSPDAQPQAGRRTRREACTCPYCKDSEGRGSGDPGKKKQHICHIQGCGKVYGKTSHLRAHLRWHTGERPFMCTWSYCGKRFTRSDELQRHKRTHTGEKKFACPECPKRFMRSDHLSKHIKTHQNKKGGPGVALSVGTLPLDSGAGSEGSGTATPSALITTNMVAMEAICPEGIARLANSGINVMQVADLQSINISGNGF
Sequence of X-box-binding protein 1 (Homo sapiens) (P17861 whole entry, looked up): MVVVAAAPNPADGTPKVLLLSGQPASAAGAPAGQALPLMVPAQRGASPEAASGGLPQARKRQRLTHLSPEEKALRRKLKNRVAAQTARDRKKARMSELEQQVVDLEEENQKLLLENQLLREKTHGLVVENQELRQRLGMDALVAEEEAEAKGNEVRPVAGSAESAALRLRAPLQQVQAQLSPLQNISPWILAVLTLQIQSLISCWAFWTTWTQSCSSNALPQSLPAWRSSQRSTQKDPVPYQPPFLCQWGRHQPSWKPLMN
Sequence of Paired box protein Pax-6 (Homo sapiens) (P26367 whole entry, looked up): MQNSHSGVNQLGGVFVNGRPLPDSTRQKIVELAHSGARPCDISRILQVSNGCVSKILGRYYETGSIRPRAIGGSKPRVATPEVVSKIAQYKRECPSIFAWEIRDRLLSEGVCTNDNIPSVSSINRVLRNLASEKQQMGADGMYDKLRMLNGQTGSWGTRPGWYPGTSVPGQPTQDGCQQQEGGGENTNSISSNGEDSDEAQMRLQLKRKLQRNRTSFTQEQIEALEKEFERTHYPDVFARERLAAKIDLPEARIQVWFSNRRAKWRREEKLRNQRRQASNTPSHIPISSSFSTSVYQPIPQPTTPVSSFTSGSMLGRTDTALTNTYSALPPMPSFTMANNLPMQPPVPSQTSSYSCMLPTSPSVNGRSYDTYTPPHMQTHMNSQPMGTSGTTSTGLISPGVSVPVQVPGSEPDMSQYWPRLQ
Sequence of Steroid hormone receptor ERR1 (Homo sapiens) (P11474 whole entry, looked up, the tested form may be a part): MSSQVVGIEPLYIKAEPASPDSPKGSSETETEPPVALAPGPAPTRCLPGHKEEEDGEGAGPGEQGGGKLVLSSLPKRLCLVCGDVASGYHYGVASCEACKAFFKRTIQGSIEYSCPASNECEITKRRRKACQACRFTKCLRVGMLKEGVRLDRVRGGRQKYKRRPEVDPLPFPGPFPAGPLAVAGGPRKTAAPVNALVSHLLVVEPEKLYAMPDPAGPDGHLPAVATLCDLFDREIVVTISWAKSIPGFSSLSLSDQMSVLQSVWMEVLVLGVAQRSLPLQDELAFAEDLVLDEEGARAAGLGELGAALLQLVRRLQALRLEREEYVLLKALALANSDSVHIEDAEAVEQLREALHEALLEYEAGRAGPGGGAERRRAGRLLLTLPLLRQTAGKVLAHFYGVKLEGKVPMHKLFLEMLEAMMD

CCCCCCOC(=O)CCC
active: [2] 24.8 µM
not listed: [16] | [17] | [18] | [19]
inactive: all other assays above

CCO/C=C1\N=C(c2ccccc2)OC1=O
active: [2] 63.8 µM
not listed: [12] | [13] | [16] | [17] | [18] | [19]
inactive: all other assays above

CC(CN=Cc1ccccc1O)N=Cc1ccccc1O (centres undefined)
active: [10] 25.9 µM
not listed: [7] | [12] | [15] | [17] | [18] | [19]
inactive: all other assays above

O=C1OC[C@H](Cc2cccc(O)c2)[C@H]1Cc1cccc(O)c1
active: [2] 5.12 µM | [12] 21.8 µM
not listed: [6] | [13] | [15] | [17] | [18] | [19]
inactive: all other assays above

COc1ccc(OC)c(N=Nc2c(O)ccc3ccccc23)c1
active: [2] 3.46 µM
not listed: [15] | [16] | [19]
inactive: all other assays above

Cc1ccc(C)o1
not listed: [9] | [13] | [17]
inactive: all other assays above

CCc1ccc(O)cc1
active: [2] 32.3 µM
not listed: [7] | [13] | [17]
inactive: all other assays above

CCCCCCC(=O)c1ccccc1
active: [2] 43.2 µM
not listed: [12] | [16] | [17] | [18] | [19]
inactive: all other assays above

CCOc1ccc(NC(=O)CC(C)O)cc1 (centres undefined)
active: [11] 0.0975 µM
not listed: [9] | [12] | [13] | [17] | [18] | [19]
inactive: all other assays above
